Bioassay records (PubChem BioAssay)
Rows were chosen to be rich in hits. Some 2.4% of all compounds tested hit in one or more screens of this group.
p53ts 32C tox = p53ts cell cytotoxicity, permissive temperature. actives 0.93% (n = 130,000). H1299-p53A138V at 32C, ATP luminescence viability, 24 h. Potency, µM (top dose mostly 46.1 µM), for the others: at the top dose activity change, negative = cytotoxicity, most hits filed as cytotoxic. AID 924;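 also: 0% = DMSO and -100% = full killing by reference compound; nearly all actives have a fitted effect of over 55% in size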
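Viability by ATPlite luminescence after 24 h compound treatment (up to 46 uM) at the permissive 32C. Cells are H1299 carrying p53 A138V. Scale runs from DMSO basal to 100 uM tamoxifen as full kill; AC50 from Hill fits.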
IkB sig inh = inhibitors of IkB signaling in ABC-DLBCL cells. AID 445. ABC-DLBCL IkBa-CBG/CBR dual luciferase ratio, 4 h; response scale: scaled: untreated 0%, proteasome inhibitor 100%. Potency, µM (series often up to 57.1 µM), inactives show at the top dose IkBa stabilization activation. actives 0.04% (n = 110,000); active = well fitted curve in the direction sought with a large enough effect in the signal ratio, not every such curve was filed as active; inconclusive = small, poorly fitted or top-dose-only effect, or a change in a side signal; the % refers to the signal ratio;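 also: the direction sought is a rising ratio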
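Luminescence ratio of IκBα-fused green versus native red beetle luciferase in OCI-Ly3 cells, 4 h post-doxycycline with compound; red signal alone, scaled from basal (0%) to zero light (-100%), flagged nonspecific or cytotoxic effects.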
p53ts 39C kill = p53ts cell cytotoxicity, nonpermissive temperature; H1299-p53A138V viability at 39C, ATP luminescence, 24 h; actives 1.5% (n = 130,000); Potency, µM (highest dose often 46.1 µM), without a hit: at the top dose activity change, negative = cell killing, most hits filed as cytotoxic; AID 902; also: % is scaled to controls: 0 for no effect and ±100 for the full control effect; nearly all actives have a fitted effect of over 55% in size
Imprint erasure = genomic imprint erasure induction. mouse ES Peg3-LacZ reporter, beta-gal luminescence, 40 h. Potency, µM (series often up to 60.7 µM), without a hit: top-dose activity change, positive = activation, usual class: activators. actives 0.02% (n = 110,000)
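Imprint erasure is scored as LacZ activity from the silenced maternal Peg3 allele in feeder-free female ES cells cultured 40 h with LIF. Luminescence is normalized to in-plate negative controls and fitted to the Hill equation.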
FLuc inh = firefly luciferase inhibition; P08659; purified firefly luciferase, luminescence, 8 min; Potency, µM (titrated, usually from 57.1 µM), for the others: at the top dose activity change, negative = inhibition, actives largely listed as inhibitors; actives 2.2% (n = 72,000); AID 411; also: % is scaled to controls: 0 for no effect and ±100 for the full control effect; nearly all actives have a fitted effect of over 40% in size
Target sequence (P08659 whole entry, looked up): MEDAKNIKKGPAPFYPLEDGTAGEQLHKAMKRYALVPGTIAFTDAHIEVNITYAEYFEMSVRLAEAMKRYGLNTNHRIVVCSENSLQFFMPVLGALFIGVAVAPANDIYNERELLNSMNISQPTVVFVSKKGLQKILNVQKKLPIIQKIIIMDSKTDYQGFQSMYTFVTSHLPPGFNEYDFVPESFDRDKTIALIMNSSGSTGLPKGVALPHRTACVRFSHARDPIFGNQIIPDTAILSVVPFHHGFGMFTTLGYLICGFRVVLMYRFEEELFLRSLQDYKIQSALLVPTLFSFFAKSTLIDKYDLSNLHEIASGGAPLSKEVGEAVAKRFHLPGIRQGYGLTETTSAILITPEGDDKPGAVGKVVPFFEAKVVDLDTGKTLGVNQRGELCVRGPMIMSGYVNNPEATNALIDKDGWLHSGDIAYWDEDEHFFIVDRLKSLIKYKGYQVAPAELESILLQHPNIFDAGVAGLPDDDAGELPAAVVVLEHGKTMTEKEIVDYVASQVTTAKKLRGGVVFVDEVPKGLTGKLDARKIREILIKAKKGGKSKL
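qHTS concentration-response profiling: light output of P. pyralis luciferase with luciferin and 10 uM ATP, imidazole buffer pH 7.2. Read by luminescence after 8-min room-temperature incubation.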
Numbers without * were called inactive; ? = inconclusive; . = no result shown; [ ] = dose if it differs, or a comment. Unless noted, calls follow the shape of the dose curve; as a rule, active = well fitted curve in the direction sought with a large enough effect; inconclusive = small, poorly fitted or top-dose-only effect, or another doubt; inactive = no such curve, though single readings can be large; an effect the other way counts as inactive or inconclusive. Potency is read from the fitted curve at half-maximal effect.

SMILES | p53ts 32C tox | IkB sig inh | p53ts 39C kill | Imprint erasure | FLuc inh
c1cncc(-c2csc(NCc3ccco3)n2)c1 | -18% | . | -21% | . | .
CCc1ccc2occ(CC(=O)Nc3c(C(=O)Nc4ccc(C)cc4)oc4ccccc34)c2c1 | -29% | ? | 32µM* | -3%[10.9 µM] | .
Cc1ccc2nc(-c3cccc(NC(=O)CSc4ccc(Cl)cc4)c3)oc2c1 | 13µM* | 1% | 14% | -52%[10.9 µM] | .
O=c1cc(-c2ccccc2)oc2c1ccc1ccccc12 | -7% | 0%[11.4 µM] | 32µM* | -14% | -1%[11.4 µM]
COc1cccc(C=Nc2ccc3c(c2)OCCO3)c1O | ? | 17% | -30% | -11% | 4µM*
CC(C)Oc1ccc(CNC(=O)C2CCN(C(=O)N3CCOc4ccc(Cl)cc43)CC2)cc1 | 14% | ? | 12% | -11%[10.9 µM] | .
Cc1occc1C(=O)Nc1cc(C(C)(C)C)on1 | -28% | -1% | -19% | -93% | 16µM*
COc1ccc(-c2cn3cccnc3n2)cc1NC(=O)Nc1cc(C)ccc1C | 16µM* | ? | ? | -19%[10.9 µM] | .
C=CC(C1=CC(=O)C(OC)=CC1=O)c1ccccc1 (stereo not given) | 13µM* | . | 100% | -50% | .
CC1CCN(c2ccc(-c3nc(-c4ccccc4)no3)cc2[N+](=O)[O-])CC1 | 17% | ? | 22µM* | -14%[10.9 µM] | .
CC(=O)c1cc(-c2ccc(F)cc2)n(CC(=O)NC2CCCCCC2)c1C | 2% | -1% | 9% | -11%[10.9 µM] | .
CC(O)[C@@H](O)[C@H]1CNc2nc(N)[nH]c(=O)c2N1 (stereo not given in full) | . | . | . | -8% | .
CN(C)c1nc(N)nc(CSc2nc3cc(Cl)ccc3o2)n1 | -9% | -2% | 10% | -20% | 1%
CC(C)(O)c1cc(=O)sc2nc3ccccc3n12 | ? | -1% | ? | . | 25µM*
Cc1cc(NC(=O)CSc2nnc(-c3ccc4c(c3)OCCO4)o2)no1 | 5µM* | -1% | 0.79µM* | -81% | -9%
CC(=O)c1ccc(S(=O)(=O)Nc2cccc(-c3ccc(N4CCCCC4)nn3)c2)cc1 | 10µM* | ? | 5µM* | -17%[10.9 µM] | .
COc1ccc(-c2cc(=O)c3ccccc3[nH]2)cc1 | . | . | . | -33%[97.3 µM] | .
Cc1ccc(-c2noc(-c3ccc(N4CCC(C)CC4)c([N+](=O)[O-])c3)n2)cc1 | -8% | -1% | -24% | -3%[10.9 µM] | .
COc1ccccc1-c1ccc(Nc2cccc(C(C)=O)c2)nn1 | -10% | 1% | -8% | -25% | 20µM*
[Cu].[O-]/N=C1/C(=[OH+])Nc2ccccc21.[O-]Nc1c(O)[nH]c2ccccc12 | -4%[9.22 µM] | 0%[11.4 µM] | -3%[9.22 µM] | . | -1%[11.4 µM]
COc1ccc(Cl)cc1NC(=O)CSc1nnc2[nH]c(=O)cc(C)n12 | -2% | ? | 3% | 15%[10.9 µM] | .
N=C1[C@@H](O)[C@]2(I)c3ccccc3N3C(=N)[C@H](O)[C@@H]4c5ccccc5N1[C@@H]4[C@@H]32 | 6%[9.22 µM] | ? | 3%[9.22 µM] | -9%[10.9 µM] | -7%[11.4 µM]
CCOc1ccc(C(=O)Nc2ccc3c(c2)OCCO3)cc1Br | ? | ? | 10µM* | -13%[10.9 µM] | .
Cc1cccn2c(=O)c3cc(C(=O)NCc4ccccc4)c(=N)n(CCOCCO)c3nc12 | -4% | ? | 6% | -5%[10.9 µM] | .
Cc1csc(C(C#N)C(=O)c2cc3ccccc3o2)n1 (stereo not given) | 5µM* | ? | 5µM* | -59% | 13µM*
SMILES | p53ts 32C tox | IkB sig inh | p53ts 39C kill | Imprint erasure | FLuc inh
CCCCC/C=C\C[C@H](O)/C=C\c1cccc(C[C@H](O)CCCCO)n1 | -11% | 4% | 3% | . | 3%
Cc1occc1-c1nc(-c2ccccn2)no1 | 10µM* | 6% | 13µM* | -92% | 13µM*
Cc1nc2cc(NC(=O)NCc3ccc4c(c3)OCO4)ccc2o1 | 0% | 5% | -4% | 2% | -7%
CC1=C(C(=O)Nc2ccccc2C)C(c2cccs2)n2nc(SCc3ccccc3)nc2N1 (stereo not given) | -21% | ? | -10% | 6%[10.9 µM] | .
CCOC(=O)CC(=O)CSc1nc2c(cc1C#N)CCCCC2 | . | . | . | . | 10µM*
CCOC(=O)Cc1csc(NC(=O)c2ccc3c(c2)OCO3)n1 | -20% | ? | -12% | -58% | 20µM*
O=C(c1cc2c(s1)-c1ccccc1OC2)N1CCN(c2ccccc2)CC1 | -2% | ? | -14% | -5%[10.9 µM] | .
COc1ccccc1C(=O)Nc1cccc(SC)c1 | -17% | . | -3% | . | .
COc1ccc(OC)c(-c2cc(C(=O)Nc3cnn(Cc4ccc(Cl)cc4Cl)c3)no2)c1 | ? | ? | 4µM* | -12%[10.9 µM] | .
CNc1nnc(-c2ccc(N(C)C)cc2)s1 | 6.3µM* | . | 7.9µM* | . | .
Cc1ccc(C)c(NS(=O)(=O)c2cc(C(=O)O)ccc2Cl)c1 | 8% | . | 4% | . | .
O=C(CN1C(=O)CCc2cc(S(=O)(=O)N3CCOCC3)ccc21)NCc1ccccc1Cl | 0% | ? | 0% | -6%[10.9 µM] | .
CCOC(=O)c1cccc(NS(=O)(=O)c2cc(-c3cnc(C4CC4)o3)ccc2C)c1 | 23% | ? | 27% | -7%[10.9 µM] | .
COc1ccc(OC)c(C2C(C(=O)Nc3ccc(C)cc3)=C(C)Nc3nnnn32)c1 (stereo not given) | 24% | 1% | -10% | -14%[10.9 µM] | .
Cc1cc(Cl)ccc1NC(=O)c1cc2ccccn2n1 | 10µM* | 5% | 5µM* | -17%[10.9 µM] | .
Cc1ccc2c(c1)C(N1CCCC1=O)CC(c1ccco1)N2 (stereo not given) | ? | -3% | ? | -40% | 10µM*
CCOC(=O)c1ccc(NC(=O)CSc2cc(-c3ccccc3)nc(C)n2)cc1 | -4% | 0% | -20% | -11%[10.9 µM] | .
CCn1c(/C=N/n2cnnc2)nc2ccccc21 | -2% | -1% | 2% | -5% | 2%
COCC(=O)Nc1nc2ccc(C)cc2s1 | ? | 17% | ? | -81% | 20µM*
CC(=O)c1cccc(NC(=O)CC(c2ccc(C)cc2)N2Cc3ccccc3C2=O)c1 (stereo not given) | 7% | ? | -8% | 11%[10.9 µM] | .
CC(C)CC(=O)Nc1ccc(-c2cn3ccsc3n2)cc1 | 1µM* | ? | 1µM* | -45% | 3.2µM*
O=C(O)c1coc2ccccc12 | -2% | 0% | -7% | -2% | -3%
CCc1ccc(NC(=O)c2cc(CN3CCOCC3)on2)cc1 | -11% | 0% | -14% | -6%[10.9 µM] | .
c1ccc(-c2noc(-c3ccc4c(c3)OCO4)n2)nc1 | 0.63µM* | ? | 1µM* | -92% | 0.79µM*
Cc1cc(NC(=O)c2ccc3c(c2)OCCO3)no1 | 1.6µM* | 5% | 2µM* | -88% | 2µM*
COc1ccc(NC(=O)c2ccc3c(=O)n4nc(Nc5ccccc5C)sc4nc3c2)cc1Cl | 10µM* | ? | 7.9µM* | 25%[10.9 µM] | .
O=C(Nc1cccc(Cl)c1)Nc1ccc2c(c1)OCO2 | -5% | ? | -2% | -33% | 16µM*
